PubChem BioAssay
Results filed as inconclusive are left out. Active and inactive are the calls of the source.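 Rule for the calls, unless noted: active = inhibition above the screen-wide mean plus 3 SD, about 51%; inactive = the rest.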

How the values were obtained:
[1] = rapamycin-like changes in RPL19A-GFP expression – cell-based, S. cerevisiae, multiplex flow cytometry, primary screen (AID 1862; in the data active = percent of DMSO control GFP below about 86%;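 note: lower values mimic rapamycin by blocking the RPL19A rise seen in DMSO cells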); conditions: S. cerevisiae RPL19A-GFP strain, flow cytometry fluorescence, 3 h; at 10 µM; stronger effect = lower value
[2] = TOR pathway GLN3 branch reporter MEP2-GFP changes – S. cerevisiae, multiplex flow cytometry, primary screen (AID 1867;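 active = GFP response, as percent of the DMSO control, above the screen-wide mean plus 3 SD, about 139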;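 note: median GFP channel fluorescence of barcode-gated MEP2-GFP cells measured by flow cytometry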); conditions: S. cerevisiae MEP2-GFP strain, 3 h, at 10 µM, stronger effect = higher value, 100% means same as DMSO wells
[3] = TOR pathway RTG branch CIT2 reporter changes – S. cerevisiae, GFP fusion, multiplex flow cytometry, primary screen (AID 1870;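 active = percent response above a set limit, the screen-wide mean plus 3 SD, cut at about 130% in these data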;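 note: barcoded CIT2-GFP strain pooled with four other GFP strains with rapamycin as positive control; median GFP fluorescence per well over plate mean of DMSO wells so 100% = DMSO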); conditions: S. cerevisiae CIT2-GFP expression, 3 h, at 10 µM, stronger effect = higher value
[4] = TOR pathway LAP4-GFP level changes – S. cerevisiae, multiplex flow cytometry, primary screen (AID 1873;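 active = GFP signal, as percent of the solvent control, above the screen mean plus 3 SD, about 149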); conditions: S. cerevisiae LAP4-GFP expression, 3 h, at 10 µM, stronger effect = higher value
[5] = yeast AGP1-GFP level changes, GLN3 branch – cell-based, multiplex flow cytometry, S. cerevisiae, primary screen (AID 1887;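 active = GFP signal above the screen-wide mean plus 3 SD, that is over about 124.5% of the solvent control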;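 note: AGP1-GFP fusion strain of S. cerevisiae within a five-strain barcoded multiplex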); conditions: 3 h, at 10 µM, stronger effect = higher value
[6] = reduced mouse 2C T cell binding to pMHC/ICAM-1 vesicles – MLPCN validation set, flow cytometry, LFA-1/ICAM-1 modulator project, pilot screen (AID 2523;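 active = response below a set limit, under 55% cells CD8-positive and vesicle-bound, and CD8 cells' 90th-percentile brightness under 279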;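 for vesicle binding response: mean PE anti-B7-1 fluorescence of CD8+ cells relative to row control; 100% = QL9-loaded vesicles with DMSO vehicle in the same plate row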); conditions: 2C mouse CD8+ T cells, at 7 µM, stronger effect = lower value; double positive events: measured here: CD8+/vesicle+ event percentage
[7] = target: Integrin beta-1 (Homo sapiens) + Integrin alpha-4 (Homo sapiens) (UniProt P13612+P05556); assay: alpha4beta1 integrin LIBS antibody binding reduction – U937 cells, HUTS-21 mAb, flow cytometry, validation set, VLA-4 allosteric modulator project, pilot screen (AID 2674;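 active = inhibition above 50%, about 3 SD of the validation set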;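 note: antibody binding induced by the VLA-4 ligand LDV present at three times its Kd; 0% = LDV ligand with antibody and no compound and 100% = antibody without LDV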); conditions: HUTS-21 LIBS mAb binding, at 6.7 µM, stronger effect = higher value, binding induced by LDV ligand
Sequence of Integrin beta-1 (Homo sapiens) + Integrin alpha-4 (Homo sapiens) (P05556 whole entry, looked up): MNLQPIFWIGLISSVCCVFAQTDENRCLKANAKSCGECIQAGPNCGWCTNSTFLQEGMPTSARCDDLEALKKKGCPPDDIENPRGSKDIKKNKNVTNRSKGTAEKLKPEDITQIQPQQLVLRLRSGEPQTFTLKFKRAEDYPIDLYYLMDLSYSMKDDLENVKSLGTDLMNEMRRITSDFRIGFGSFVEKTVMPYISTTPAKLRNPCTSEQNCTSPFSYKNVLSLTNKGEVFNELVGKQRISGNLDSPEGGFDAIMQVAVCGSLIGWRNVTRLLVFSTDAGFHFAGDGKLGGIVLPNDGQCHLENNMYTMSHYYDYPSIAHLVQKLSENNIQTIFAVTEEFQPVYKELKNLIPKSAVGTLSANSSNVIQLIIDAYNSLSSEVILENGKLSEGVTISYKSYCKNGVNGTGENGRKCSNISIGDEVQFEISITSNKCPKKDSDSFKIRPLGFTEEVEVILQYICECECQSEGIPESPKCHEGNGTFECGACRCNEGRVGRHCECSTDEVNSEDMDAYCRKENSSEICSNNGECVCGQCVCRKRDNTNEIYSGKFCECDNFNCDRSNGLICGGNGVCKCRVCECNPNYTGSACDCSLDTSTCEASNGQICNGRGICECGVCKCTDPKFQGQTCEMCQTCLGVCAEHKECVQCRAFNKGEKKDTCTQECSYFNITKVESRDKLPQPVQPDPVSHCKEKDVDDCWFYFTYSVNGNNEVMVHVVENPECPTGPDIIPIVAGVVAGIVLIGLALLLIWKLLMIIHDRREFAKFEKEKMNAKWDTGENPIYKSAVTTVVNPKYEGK
Sequence of Integrin beta-1 (Homo sapiens) + Integrin alpha-4 (Homo sapiens) (P13612 whole entry, looked up): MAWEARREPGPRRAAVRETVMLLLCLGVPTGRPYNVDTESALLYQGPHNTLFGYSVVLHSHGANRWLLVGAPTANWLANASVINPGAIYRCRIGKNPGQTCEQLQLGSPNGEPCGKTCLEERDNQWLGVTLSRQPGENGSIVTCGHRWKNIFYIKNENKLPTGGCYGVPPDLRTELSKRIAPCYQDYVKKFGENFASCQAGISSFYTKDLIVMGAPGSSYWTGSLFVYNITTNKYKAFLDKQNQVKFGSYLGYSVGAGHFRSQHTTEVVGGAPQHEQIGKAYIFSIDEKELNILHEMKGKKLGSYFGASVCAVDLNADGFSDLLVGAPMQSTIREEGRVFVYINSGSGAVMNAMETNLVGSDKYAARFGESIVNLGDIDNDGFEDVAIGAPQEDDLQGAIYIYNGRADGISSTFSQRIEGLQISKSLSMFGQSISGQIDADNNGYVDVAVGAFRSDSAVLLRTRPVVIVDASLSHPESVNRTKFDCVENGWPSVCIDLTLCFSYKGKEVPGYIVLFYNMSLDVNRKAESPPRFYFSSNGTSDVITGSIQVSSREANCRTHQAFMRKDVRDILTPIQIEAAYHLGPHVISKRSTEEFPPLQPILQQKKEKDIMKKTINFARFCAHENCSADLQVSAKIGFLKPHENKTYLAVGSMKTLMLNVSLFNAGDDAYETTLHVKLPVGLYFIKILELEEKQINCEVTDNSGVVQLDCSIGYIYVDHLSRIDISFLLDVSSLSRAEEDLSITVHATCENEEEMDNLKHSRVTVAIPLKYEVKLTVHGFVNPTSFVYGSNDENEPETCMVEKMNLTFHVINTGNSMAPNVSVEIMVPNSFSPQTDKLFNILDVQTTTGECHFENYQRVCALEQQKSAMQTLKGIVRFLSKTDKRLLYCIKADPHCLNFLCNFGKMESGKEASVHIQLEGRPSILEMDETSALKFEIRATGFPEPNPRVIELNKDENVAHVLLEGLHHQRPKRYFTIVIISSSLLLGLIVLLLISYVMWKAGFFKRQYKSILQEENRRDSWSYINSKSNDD

[8] = calorie-restriction mimetic ROS inhibitors, yeast – validation compound set, pilot screen (AID 2706;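 active = superoxide response below 65% of plate, a cut near 3 SD across the whole screen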;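 note: yeast exposed to compound for one week at 30 degrees C before staining; 100% = mean of all compound wells on the same plate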); conditions: S. cerevisiae aging, superoxide DHE fluorescence; at 10 µM; stronger effect = lower value
[9] = target: Beta-adrenergic receptor kinase 1 (Homo sapiens) (UniProt P25098); assay: GRK2 binders displacing RNA aptamer, biochemical, validation, human GRK2, bead flow cytometry (AID 488806;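 active = aptamer binding inhibition above 30%, about 3 SD of noise from non-fluorescent compounds; inactive = inhibition at or below 30%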); conditions: bead-bound GRK2, FAM-aptamer displacement, at 10 µM, stronger effect = higher value
Sequence of Beta-adrenergic receptor kinase 1 (Homo sapiens) (P25098 whole entry, looked up): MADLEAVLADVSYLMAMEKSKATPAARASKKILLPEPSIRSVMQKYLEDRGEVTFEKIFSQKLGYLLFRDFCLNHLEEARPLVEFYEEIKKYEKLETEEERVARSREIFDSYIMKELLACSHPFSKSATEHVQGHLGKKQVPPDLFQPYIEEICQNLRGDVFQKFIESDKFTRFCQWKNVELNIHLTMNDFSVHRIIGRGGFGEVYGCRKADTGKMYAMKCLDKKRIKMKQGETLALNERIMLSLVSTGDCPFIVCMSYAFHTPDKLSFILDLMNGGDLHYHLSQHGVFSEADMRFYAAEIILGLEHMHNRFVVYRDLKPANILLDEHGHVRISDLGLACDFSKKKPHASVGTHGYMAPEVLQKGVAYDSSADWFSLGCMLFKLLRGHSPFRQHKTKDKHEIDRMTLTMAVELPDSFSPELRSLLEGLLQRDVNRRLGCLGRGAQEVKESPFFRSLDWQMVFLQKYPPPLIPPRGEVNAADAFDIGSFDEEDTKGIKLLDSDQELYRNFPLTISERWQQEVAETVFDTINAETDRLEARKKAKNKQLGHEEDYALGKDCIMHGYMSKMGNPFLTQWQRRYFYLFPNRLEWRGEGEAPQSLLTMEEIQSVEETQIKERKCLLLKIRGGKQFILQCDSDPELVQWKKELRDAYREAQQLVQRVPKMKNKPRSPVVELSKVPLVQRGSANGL

[10] = target: Beta-2 adrenergic receptor (Homo sapiens) (UniProt P07550); assay: agonist-induced loss of surface beta2AR – cell-based, FAP fluorogen, flow cytometry, validation set, pilot screen (AID 504459;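 active = percent response above 42, roughly 3 SD of non-fluorescent test compounds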;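 note: agonist-driven loss of surface beta2AR via internalization measured by FAP dye flow cytometry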); conditions: Am2.2-beta2AR cells, at 10 µM, stronger effect = higher value
Sequence of Beta-2 adrenergic receptor (Homo sapiens) (P07550 whole entry, looked up): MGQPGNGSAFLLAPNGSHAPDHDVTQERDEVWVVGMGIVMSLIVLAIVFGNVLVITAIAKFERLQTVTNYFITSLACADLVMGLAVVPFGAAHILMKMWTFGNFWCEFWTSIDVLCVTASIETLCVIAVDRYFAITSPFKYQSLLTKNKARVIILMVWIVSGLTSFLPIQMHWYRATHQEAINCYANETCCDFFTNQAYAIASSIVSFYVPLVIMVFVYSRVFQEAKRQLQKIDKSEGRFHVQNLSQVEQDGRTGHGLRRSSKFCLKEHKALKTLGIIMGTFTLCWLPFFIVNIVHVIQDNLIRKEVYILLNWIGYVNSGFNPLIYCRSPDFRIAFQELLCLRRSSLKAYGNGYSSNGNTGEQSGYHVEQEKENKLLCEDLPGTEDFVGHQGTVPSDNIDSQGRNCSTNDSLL

[11] = target: AP-2 complex subunit beta (Homo sapiens) (UniProt P63010); assay: beta-arrestin/AP2 interaction blockers – biochemical, validation set, GST-AP2 beads, flow cytometry, pilot screen (AID 504541;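 active = inhibition above 54%, about 3 SD of non-fluorescent compounds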;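 note: AP2 carries R879A mutation and is captured from E. coli lysate; bead-bound FITC arrestin peptide fluorescence measuring arrestin peptide binding to AP2; 0% = DMSO wells and 100% = excess unlabeled arrestin peptide control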); conditions: FITC arrestin peptide, at 10 µM, stronger effect = higher value, AP2 beta2 appendage fragment, R879A mutant
Sequence of AP-2 complex subunit beta (Homo sapiens) (P63010 whole entry, looked up, the tested form may be a part, one chain of several): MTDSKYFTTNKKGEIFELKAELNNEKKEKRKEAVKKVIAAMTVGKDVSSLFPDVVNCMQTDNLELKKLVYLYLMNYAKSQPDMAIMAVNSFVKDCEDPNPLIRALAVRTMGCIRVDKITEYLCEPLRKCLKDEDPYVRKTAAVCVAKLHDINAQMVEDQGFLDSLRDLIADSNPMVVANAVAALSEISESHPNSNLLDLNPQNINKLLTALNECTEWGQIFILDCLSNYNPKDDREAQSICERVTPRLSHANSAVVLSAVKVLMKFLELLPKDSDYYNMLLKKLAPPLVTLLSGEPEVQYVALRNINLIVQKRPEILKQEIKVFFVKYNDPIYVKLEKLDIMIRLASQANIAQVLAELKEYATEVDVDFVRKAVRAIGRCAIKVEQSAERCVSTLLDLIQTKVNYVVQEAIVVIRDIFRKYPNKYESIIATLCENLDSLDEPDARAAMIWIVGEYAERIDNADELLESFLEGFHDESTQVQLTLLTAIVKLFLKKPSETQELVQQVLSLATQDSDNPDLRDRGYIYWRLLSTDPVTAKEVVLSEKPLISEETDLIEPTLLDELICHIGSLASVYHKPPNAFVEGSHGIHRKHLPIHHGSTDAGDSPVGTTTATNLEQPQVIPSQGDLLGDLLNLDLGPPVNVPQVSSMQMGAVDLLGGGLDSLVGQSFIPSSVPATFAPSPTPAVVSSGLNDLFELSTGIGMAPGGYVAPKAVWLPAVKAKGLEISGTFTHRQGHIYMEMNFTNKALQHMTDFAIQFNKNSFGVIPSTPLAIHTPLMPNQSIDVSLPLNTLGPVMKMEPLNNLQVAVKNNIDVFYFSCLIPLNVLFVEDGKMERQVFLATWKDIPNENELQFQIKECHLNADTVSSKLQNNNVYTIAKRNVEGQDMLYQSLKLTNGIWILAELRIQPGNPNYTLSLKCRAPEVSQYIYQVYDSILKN

[12] = cytosolic pH regulators acting via V-ATPase – S. cerevisiae, pHLuorin, HTS validation (AID 504600; in the data active = response above about 15%;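 note: plate controls were DMSO for no effect and reference compound for full effect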); conditions: V-ATPase proton transport, at 10 µM, stronger effect = higher value
[13] = system: anti-desmoglein-3 scFv antibody binding to human DSG3; assay: blockers of pathogenic pemphigus antibody–desmoglein-3 binding – biochemical, validation compound set, bead-based, flow cytometry, pilot screen (AID 588368;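 active = binding below the plate cutoff, the plate median minus 3 SD, with a reading above zero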;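 note: signal is the median channel fluorescence of bead-bound GFP antibody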); conditions: Protein G beads, DSG3-Fc, scFv-GFP binding, at 10 µM, stronger effect = lower value
[14] = Nile Red efflux blockade in pump-expressing yeast – validation compound set, multiplex, phenotypic, pilot screen (AID 588506;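 active = efflux inhibition above 0.42, the validation set average plus 4 SD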;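 note: Nile Red retained in cells so higher fluorescence means more efflux inhibition; 0 = negative control wells and 1 = enniatin B 25 µM full block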); conditions: S. cerevisiae pump-expressing triplex, Nile Red efflux flow cytometry; at 10 µM; stronger effect = higher value; the pumps come from Candida albicans
[15] = target: ATP-binding cassette sub-family B member 6 (Homo sapiens) (UniProt Q9NP58); assay: blockers of ABCB6-driven porphyrin uptake – K562-ABCB6 cells, flow cytometry, validation set, pilot screen (AID 588550); conditions: K562-ABCB6 porphyrin accumulation, 1 h, at 10 µM, stronger effect = higher value;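 note: 0% = DMSO wells and 100% = benzethonium chloride 70 µM positive control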
Sequence of ATP-binding cassette sub-family B member 6 (Homo sapiens) (Q9NP58 whole entry, looked up): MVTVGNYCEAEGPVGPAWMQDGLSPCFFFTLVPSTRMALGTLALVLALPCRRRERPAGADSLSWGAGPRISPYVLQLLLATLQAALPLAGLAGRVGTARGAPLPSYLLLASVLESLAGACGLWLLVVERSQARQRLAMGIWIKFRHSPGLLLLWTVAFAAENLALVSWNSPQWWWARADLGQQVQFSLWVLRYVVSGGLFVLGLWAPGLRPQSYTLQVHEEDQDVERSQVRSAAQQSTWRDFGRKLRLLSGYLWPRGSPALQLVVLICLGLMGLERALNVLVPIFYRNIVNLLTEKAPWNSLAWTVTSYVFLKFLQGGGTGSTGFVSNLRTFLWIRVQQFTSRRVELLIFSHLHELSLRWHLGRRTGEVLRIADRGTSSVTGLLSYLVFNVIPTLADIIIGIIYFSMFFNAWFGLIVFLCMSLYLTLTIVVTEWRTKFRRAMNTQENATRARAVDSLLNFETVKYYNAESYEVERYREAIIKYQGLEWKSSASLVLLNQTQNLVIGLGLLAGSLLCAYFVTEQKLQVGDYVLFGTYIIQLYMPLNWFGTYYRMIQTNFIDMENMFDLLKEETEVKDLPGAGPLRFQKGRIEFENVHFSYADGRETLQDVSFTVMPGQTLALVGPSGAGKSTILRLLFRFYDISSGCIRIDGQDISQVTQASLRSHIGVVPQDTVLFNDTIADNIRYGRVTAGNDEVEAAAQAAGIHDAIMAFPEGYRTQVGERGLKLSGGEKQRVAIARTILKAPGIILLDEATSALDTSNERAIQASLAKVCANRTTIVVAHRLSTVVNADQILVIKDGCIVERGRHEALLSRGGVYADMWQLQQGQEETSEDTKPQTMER

[16] = AML differentiation inducers, ER-HoxA9 marrow cells – cell-based, GFP/MAC1 double positive, flow cytometry, validation set, primary screen (AID 588685;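 active = differentiation response of at least 50%, scaled between solvent and reference control, from cells with both markers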;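 note: compound exposure lasts four days before antibody staining and flow analysis; 0% = DMSO wells and 100% = 5 µM fulvestrant positive control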); conditions: stronger effect = higher value, normalized: vehicle 0, fulvestrant 100

CCOc1ccc2nc(N/C(N)=N/S(C)(=O)=O)nc(C)c2c1
67.9%: double positive events [6]
inactive: percent of DMSO control GFP [1] 90.6% | GFP response vs DMSO [2] 132% | percent response of DMSO control [3] 107% | GFP response vs DMSO [4] 84.7% | GFP response, % of DMSO [5] 93.8% | vesicle binding response [6] 174% | inhibition [7] -3.24% | superoxide response (% of plate) [8] 98.7% | aptamer binding inhibition [9] 3% | response [10] -5.51% | inhibition [11] 35.3% | response [12] -5.13% | binding (% of control) [13] 95% | efflux inhibition (fraction of control) [14] 0.05 | inhibition [15] 0% | differentiation response [16] 3.28%

COc1ccc(/C=C2\CC/C(=C\c3ccc(OC)c(OC)c3)C2=O)cc1OC
59.8%: double positive events [6]
inactive: percent of DMSO control GFP [1] 99.8% | GFP response vs DMSO [2] 103% | percent response of DMSO control [3] 97.1% | GFP response vs DMSO [4] 97.2% | GFP response, % of DMSO [5] 96.6% | vesicle binding response [6] 254% | inhibition [7] -18.9% | superoxide response (% of plate) [8] 99% | aptamer binding inhibition [9] 3% | response [10] 17.4% | inhibition [11] 0.71% | response [12] -0.5% | binding (% of control) [13] 98.8% | efflux inhibition (fraction of control) [14] 0.1 | inhibition [15] 2% | differentiation response [16] -5.68%

COc1ccc(/C=C/C(=O)Nc2ccccc2C(=O)O)cc1OC
inactive: percent of DMSO control GFP [1] 111% | GFP response vs DMSO [2] 110% | percent response of DMSO control [3] 106% | GFP response vs DMSO [4] 76.9% | GFP response, % of DMSO [5] 99.5% | vesicle binding response [6] 50.8% | inhibition [7] -5.64% | superoxide response (% of plate) [8] 123% | aptamer binding inhibition [9] 3% | response [10] 12.8% | inhibition [11] -8.31% | response [12] 6.81% | binding (% of control) [13] 96.9% | efflux inhibition (fraction of control) [14] 0.02 | inhibition [15] 3% | differentiation response [16] -5.62%
60.2%: double positive events [6]

COc1ccc(/C=C/C(=O)c2cc3cccc(OC)c3oc2=O)cc1
inactive: percent of DMSO control GFP [1] 103% | GFP response vs DMSO [2] 106% | percent response of DMSO control [3] 103% | GFP response vs DMSO [4] 106% | GFP response, % of DMSO [5] 95.7% | vesicle binding response [6] 172% | inhibition [7] -11.8% | superoxide response (% of plate) [8] 107% | aptamer binding inhibition [9] 0% | response [10] 7.46% | inhibition [11] 4.15% | response [12] 1.33% | binding (% of control) [13] 96% | efflux inhibition (fraction of control) [14] 0.03 | inhibition [15] -11% | differentiation response [16] 2.74%
57.4%: double positive events [6]

Cc1ccc(C(=O)O)cc1NC(=O)c1cccs1
64.1%: double positive events [6]
inactive: percent of DMSO control GFP [1] 100% | GFP response vs DMSO [2] 107% | percent response of DMSO control [3] 99.3% | GFP response vs DMSO [4] 99.4% | GFP response, % of DMSO [5] 98.6% | vesicle binding response [6] 206% | inhibition [7] -17.5% | superoxide response (% of plate) [8] 109% | aptamer binding inhibition [9] 8% | response [10] 4.14% | inhibition [11] -1.98% | response [12] -0.65% | binding (% of control) [13] 100% | efflux inhibition (fraction of control) [14] 0.04 | inhibition [15] 10% | differentiation response [16] 0.41%

O=C(O)COc1ccc2occ(C(=O)c3ccccc3)c2c1
inactive: percent of DMSO control GFP [1] 99.8% | GFP response vs DMSO [2] 106% | percent response of DMSO control [3] 101% | GFP response vs DMSO [4] 96% | GFP response, % of DMSO [5] 92.9% | vesicle binding response [6] 180% | inhibition [7] 15.1% | superoxide response (% of plate) [8] 107% | aptamer binding inhibition [9] 4% | response [10] -5% | inhibition [11] 0.98% | response [12] 0.64% | binding (% of control) [13] 94.2% | efflux inhibition (fraction of control) [14] -0.17 | inhibition [15] 3% | differentiation response [16] 7.09%
63.9%: double positive events [6]

CCC(C(=O)OCCN(CC)CC)c1ccccc1 (stereo not drawn)
inactive: percent of DMSO control GFP [1] 101% | GFP response vs DMSO [2] 101% | percent response of DMSO control [3] 98.2% | GFP response vs DMSO [4] 85.9% | GFP response, % of DMSO [5] 99.1% | vesicle binding response [6] 33.7% | inhibition [7] 2.55% | superoxide response (% of plate) [8] 97.2% | aptamer binding inhibition [9] 5% | response [10] 8.98% | inhibition [11] 19.7% | response [12] -2.47% | binding (% of control) [13] 98.8% | efflux inhibition (fraction of control) [14] 0.26 | inhibition [15] 6% | differentiation response [16] 14.9%
57.2%: double positive events [6]

CC(C)c1ccc(OCc2ccc(C(=O)O)o2)cc1
87.7%: double positive events [6]
inactive: percent of DMSO control GFP [1] 105% | GFP response vs DMSO [2] 102% | percent response of DMSO control [3] 109% | GFP response vs DMSO [4] 91.5% | GFP response, % of DMSO [5] 93.7% | vesicle binding response [6] 313% | inhibition [7] 11% | superoxide response (% of plate) [8] 107% | aptamer binding inhibition [9] 15% | response [10] 5.55% | inhibition [11] 2.53% | response [12] 13.4% | binding (% of control) [13] 98.3% | efflux inhibition (fraction of control) [14] -0.16 | inhibition [15] 2% | differentiation response [16] -7.5%

O=C(/C=C/c1ccc(F)cc1)NC(=S)N1CCCCC1c1cccnc1 (stereo not drawn)
56.7%: double positive events [6]
active: aptamer binding inhibition [9] 82%
inactive: percent of DMSO control GFP [1] 103% | GFP response vs DMSO [2] 106% | percent response of DMSO control [3] 112% | GFP response vs DMSO [4] 117% | GFP response, % of DMSO [5] 112% | vesicle binding response [6] 165% | inhibition [7] -3.67% | superoxide response (% of plate) [8] 92.2% | response [10] -15.6% | inhibition [11] 1.74% | response [12] 5.24% | binding (% of control) [13] 104% | efflux inhibition (fraction of control) [14] -0.13 | inhibition [15] -5% | differentiation response [16] -4.99%
